HP1b chromo inh: blocks HP1-beta chromodomain binding to methylated histone tails; P83916; AlphaScreen HP1-beta / biotin-H3K9me3 peptide binding; Potency, µM (series often up to 114 µM), inactives show at the highest dose activity change, negative = inhibition, hits mostly inhibitors; 390,000 tested, 0.56% active; AID 540317; further: potency means the concentration at half of the fitted maximal effect; nearly all actives have a fitted effect of over 70% in size
Target sequence (P83916 whole entry, looked up): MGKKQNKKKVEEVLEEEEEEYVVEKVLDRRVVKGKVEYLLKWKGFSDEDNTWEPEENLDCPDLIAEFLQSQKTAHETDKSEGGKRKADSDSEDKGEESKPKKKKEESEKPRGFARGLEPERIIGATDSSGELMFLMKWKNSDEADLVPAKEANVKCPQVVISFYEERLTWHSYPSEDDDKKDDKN
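AlphaScreen: HP1-beta (50 nM) preformed 30 min with biotin-H3(1-18)K9me3 peptide (50 nM) in PBS pH 7.4, 0.01% Tween-20. Compound added for 30 min at RT, then streptavidin donor/nickel chelate acceptor beads (10 ug/mL) for 30 min.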
CtBP-E1A inh: blocks the CtBP interaction with E1A. 340,000 tested, 0.49% active. activity change, % (no concentration beside the values). AlphaScreen GST-E1A/His-CtBP binding, 1536-well; hits give low values; in the data active means activity change below about -65%; inconclusive means mostly about -30% to -63%; further: on the % scale 0 is the no-effect control and ±100 the full control effect
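AlphaScreen with 125 nM GST-E1A and 125 nM His-CtBP (5X stocks) in Tris pH 8.0, 300 mM NaCl, BSA, Tween 20, TCEP. Compounds preincubated 2 h at 37 deg C, then glutathione donor/nickel acceptor beads added for 1 h at 37 deg C in dark.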
Six1-Eya2 blk: inhibitors of human Six1/Eya2 interaction. activity change, % (test concentration not listed). 360,000 tested, 0.56% active. Q15475+O00167. AlphaScreen GST-Six1/His-Eya2 binding, biochemical; hits give low values; in the data active means activity change below about -65%; inconclusive means mostly about -30% to -63%; further: on the % scale 0 is the no-effect control and ±100 the full control effect
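Homogeneous AlphaScreen proximity assay pairing GST-Six1 with His-tagged Eya2 (added as 5X mix: 250 nM and 500 nM) in 50 mM Tris pH 8.0, 300 mM NaCl, 1 mM TCEP. Glutathione donor and nickel acceptor beads; 1 h, 37 °C, dark.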
G9a inh: G9a (human) methyltransferase inhibition | Q96KQ7 | G9a H3K9 monomethylation, AlphaScreen, 2 h | Potency, µM (series often up to 102 µM), without a hit: top-dose activity, negative = inhibition, hits mostly inhibitors | 350,000 tested, 8.8% active; further: potency means the concentration at half of the fitted maximal effect; on the % scale 0 is the no-effect control and ±100 the full control effect; nearly all actives have a fitted effect of over 75% in size
Target sequence (Q96KQ7 913-1193 limits assumed): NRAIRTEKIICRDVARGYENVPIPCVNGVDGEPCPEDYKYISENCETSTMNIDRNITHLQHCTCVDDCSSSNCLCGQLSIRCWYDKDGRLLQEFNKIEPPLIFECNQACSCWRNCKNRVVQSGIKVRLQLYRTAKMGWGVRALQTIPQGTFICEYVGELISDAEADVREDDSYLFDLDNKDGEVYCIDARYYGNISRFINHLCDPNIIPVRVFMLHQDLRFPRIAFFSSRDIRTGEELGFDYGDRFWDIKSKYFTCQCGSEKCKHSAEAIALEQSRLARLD
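G9a (20 nM) preincubated 15 min RT with compounds, then 500 nM biotinylated H3K9 peptide and 20 uM SAM added; 2 h RT reaction. Monomethyl-H3K9 product detected by AlphaScreen with anti-H3K9me1 antibody, streptavidin donor and anti-rabbit IgG acceptor beads.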
JMJD2A Tudor inh: inhibitors of human JMJD2A Tudor domain. AlphaScreen JMJD2A-Tudor / H3K4me3 peptide binding. Potency, µM (top dose mostly 114 µM), inactives show at the highest dose activity change, negative = inhibition, usual class: inhibitors. 390,000 tested, 4.4% active. AID 504339; further: potency means the concentration at half of the fitted maximal effect; on the % scale 0 is the no-effect control and ±100 the full control effect; nearly all actives have a fitted effect of over 50% in size
BAZ2B block: BAZ2B (human) inhibition. 360,000 tested, 4.4% active. Potency, µM (highest dose often 114 µM), for inactives: at the top dose activity change, negative = inhibition, usual class: inhibitors. AlphaScreen BAZ2B-H3K14Ac peptide displacement. Q9UIF8; further: potency means the concentration at half of the fitted maximal effect; on the % scale 0 is the no-effect control and ±100 the full control effect; nearly all actives have a fitted effect of over 60% in size
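Complex of BAZ2B and biotin-H3K14Ac (50 nM apiece) forms over 30 min at RT, then faces library compounds up to 110 uM for another 30 min; AlphaScreen beads added, 20 min dark incubation, luminescence read.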
* = called active by the depositor; [ ] = dose if it differs, or a comment. Hits are enriched below; roughly 10% of the tested compounds scored in any of these assays. Unless noted, the call rests on the fitted dose curve; in most records, active means well fitted inhibition curve with a large enough effect; inconclusive means small, poorly fitted or top-dose-only effect; inactive means no such curve, though single readings can be large or run the other way.

Screening CC(=O)n1c2c(c3ccccc31)OC(N)=C(C#N)C2c1cccc(Cl)c1Cl (stereo not drawn) returned HP1b chromo inh 23%, Six1-Eya2 blk 7, G9a inh 45µM*, JMJD2A Tudor inh -19% and BAZ2B block 3%.
Cc1cc(Br)ccc1SCC(=O)OCC(=O)NC(C)c1ccccc1 (stereo not drawn) was read as HP1b chromo inh 81%, CtBP-E1A inh 13, Six1-Eya2 blk 4, G9a inh 40µM*, JMJD2A Tudor inh 12%[57.1 µM] and BAZ2B block -4%.
`COCCCn1c(-c2ccc(OC)cc2)nc2c1c(=O)[nH]c(=O)n2Cc1ccccc1` gave HP1b chromo inh 40%, CtBP-E1A inh 9, Six1-Eya2 blk 0, G9a inh inconclusive, JMJD2A Tudor inh -1% and BAZ2B block 19%.
`CC1CCN(S(=O)(=O)c2ccc3c(c2)c(=O)c(C(=O)NC(C)c2ccccc2)cn3C)CC1` (stereo not drawn) gave HP1b chromo inh 6%, G9a inh inconclusive and JMJD2A Tudor inh -25%.
Cc1ccc(C(=O)c2coc3c2C(=O)C(=O)c2ccccc2-3)cc1 was read as HP1b chromo inh -25%, CtBP-E1A inh -8, Six1-Eya2 blk -7, G9a inh 40µM*, JMJD2A Tudor inh inconclusive and BAZ2B block inconclusive.
Screening CN/N=C/c1ccc(C#N)cc1 returned HP1b chromo inh 46%, CtBP-E1A inh 11, Six1-Eya2 blk 3, G9a inh -1%, JMJD2A Tudor inh -16% and BAZ2B block -19%.
For CCC(=O)NC(=S)NNC(=O)c1ccc([N+](=O)[O-])cc1 the results were HP1b chromo inh 5%, CtBP-E1A inh 8, Six1-Eya2 blk 0, G9a inh inconclusive, JMJD2A Tudor inh 79µM* and BAZ2B block 15%[57.1 µM].
Screening CCCOc1ccc(/C=N/Nc2ccccc2[N+](=O)[O-])c(OCCC)c1 returned HP1b chromo inh 22µM*, CtBP-E1A inh inconclusive, Six1-Eya2 blk inconclusive, G9a inh 8.9µM*, JMJD2A Tudor inh 14µM* and BAZ2B block 2.5µM*.
O=C(O)CC/C(=N/NC(=O)c1cn(-c2ccccc2)nc1-c1ccccc1)C(=O)O was read as HP1b chromo inh 14%, Six1-Eya2 blk -9, G9a inh 35µM*, JMJD2A Tudor inh inconclusive and BAZ2B block inconclusive.
Screening CCc1ccc(OCC(=O)O/N=C(\N)c2ccccn2)cc1 returned HP1b chromo inh 44%, Six1-Eya2 blk 1, G9a inh inconclusive, JMJD2A Tudor inh 7% and BAZ2B block 1%.
`CCOC(=O)c1c(NC(=O)Cc2coc3cc(C)cc(C)c23)sc2c1CCC2` gave HP1b chromo inh 18%, G9a inh -32%[59 µM], JMJD2A Tudor inh -18% and BAZ2B block -8%.
`CN1CCN(CCOc2ccc(Cl)c(Cl)c2)CC1` gave HP1b chromo inh 16µM*, CtBP-E1A inh 14, Six1-Eya2 blk 1, G9a inh 10µM*, JMJD2A Tudor inh 0.79µM* and BAZ2B block 50µM*.
For CCN1CCN(c2cc(C)c3cc(NC(=O)c4ccc(OC)c(OC)c4)ccc3n2)CC1 the results were HP1b chromo inh 11%, CtBP-E1A inh 4, Six1-Eya2 blk -13, G9a inh 71µM*, JMJD2A Tudor inh -33% and BAZ2B block -28%.
Cc1cc(C)nc(SCC(=O)N(C)CC(=O)Nc2c(Cl)cccc2Cl)n1 was read as HP1b chromo inh 20%, CtBP-E1A inh 3, Six1-Eya2 blk 0, G9a inh 4%, JMJD2A Tudor inh -3% and BAZ2B block 0%.
Screening Cc1nc(NS(=O)(=O)c2ccccc2C)c2c3c(sc2n1)CCC3 returned HP1b chromo inh 61%, CtBP-E1A inh 2, Six1-Eya2 blk 3, G9a inh 45µM*, JMJD2A Tudor inh -8% and BAZ2B block -9%.
Screening O=C(N/N=C/c1ccc(N2CCOCC2)o1)c1cccc(F)c1 returned HP1b chromo inh -3%, CtBP-E1A inh -3, Six1-Eya2 blk -1, G9a inh 7.1µM*, JMJD2A Tudor inh inconclusive and BAZ2B block 2%.

Screens as filed in PubChem BioAssay.
